Screens: PubChem BioAssay, National Center for Advancing Translational Sciences (NCATS)
Most compounds without a hit are left out; they make up all but 0.45% or so of the library.
GAA glycogen mod: alters human alpha-glucosidase cleavage of glycogen; P10253; recombinant GAA, glycogen substrate, Amplex Red glucose oxidase fluorescence; Potency, µM (top dose mostly 76.4 µM), usual class: inhibitors; 0.38% of 300,000 active;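 note: the screen sought inhibitors and activators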
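Natural-substrate format: glycogen cleavage by 4 nM human enzyme, glucose read by Amplex Red coupling (Ex 573, Em 610 nm). Normalized to enzyme and no-enzyme controls.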
aGlu spleen mod: lysosomal alpha-glucosidase (human) modulation; Potency, µM (titrated, usually from 79.9 µM), most hits filed as inhibitors; human spleen homogenate, 4-MU-alpha-glucoside fluorescence; 0.006% of 240,000 active
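Compounds were titrated against alpha-glucosidase in spleen homogenate at pH 5.0, with 1 mM 4-methylumbelliferyl substrate for 40 min at 37 C. Reactions were quenched with pH 10 NaOH/glycine and fluorescence measured.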
GAA inhib: blocks human lysosomal alpha-glucosidase; Potency, µM (doses to about 76.9 µM), hits mostly inhibitors; 0.005% of 200,000 active; P10253; purified human GAA, 4-MU-alpha-glucoside fluorescence
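AC50 values come from Hill fits of compound titrations (up to 77 uM) against 4 nM human enzyme. Substrate 4-methylumbelliferyl-alpha-D-pyranoside at 400 uM, pH 5.0 citrate buffer, 20 min room temperature; fluorescence Ex 365/Em 440 after alkaline stop.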
Menin MLL FP TR: inhibitors of human menin-MLL interaction, mutant MLL peptide; O00255; Potency, µM (doses to about 61.6 µM), actives largely listed as inhibitors; Menin + Texas Red MLL mutant peptide, fluorescence polarization; 0.23% of 270,000 active; active = well fitted inhibition curve with a large enough effect in the polarisation, with a control signal flat, not every such curve was filed as active; inconclusive = small, poorly fitted or top-dose-only effect, or effect the other way, or a change in a side signal; inactive = no such curve, though single readings can be large or run the other way; the % refers to the polarisation
Target sequence (O00255 whole entry, looked up): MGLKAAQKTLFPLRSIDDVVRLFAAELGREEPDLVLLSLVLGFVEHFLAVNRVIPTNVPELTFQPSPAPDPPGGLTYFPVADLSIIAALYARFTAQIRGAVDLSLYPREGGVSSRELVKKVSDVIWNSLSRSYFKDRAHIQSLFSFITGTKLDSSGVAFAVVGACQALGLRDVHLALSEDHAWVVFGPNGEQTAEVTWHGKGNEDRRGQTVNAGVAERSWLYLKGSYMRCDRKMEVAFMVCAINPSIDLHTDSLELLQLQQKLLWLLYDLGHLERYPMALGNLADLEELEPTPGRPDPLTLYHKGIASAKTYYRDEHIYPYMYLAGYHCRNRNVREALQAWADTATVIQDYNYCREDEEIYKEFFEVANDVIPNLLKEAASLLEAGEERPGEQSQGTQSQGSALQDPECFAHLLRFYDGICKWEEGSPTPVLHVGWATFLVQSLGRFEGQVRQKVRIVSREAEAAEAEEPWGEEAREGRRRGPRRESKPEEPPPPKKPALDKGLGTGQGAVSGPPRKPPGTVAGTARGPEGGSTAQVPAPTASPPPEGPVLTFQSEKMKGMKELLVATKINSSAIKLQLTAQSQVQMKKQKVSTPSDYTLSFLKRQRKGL
MLL CXXC-DNA inh: inhibitors of human MLL CXXC domain-DNA interaction | Q03164 | MLL-CXXC / FITC-HOXA9 DNA fluorescence polarization | Potency, µM (titrated, usually from 115 µM), most hits filed as inhibitors | 0.037% of 290,000 active | AID 2662; active = well fitted inhibition curve with a large enough effect in the polarisation, with a control signal flat, not every such curve was filed as active; inconclusive = small, poorly fitted or top-dose-only effect, or effect the other way, or a change in a side signal; inactive = no such curve, though single readings can be large or run the other way; the % refers to the polarisation
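Fluorescence polarization: 7 uM MLL-CXXC (stock) preincubated 5 min with compounds, then 50 nM fluorescein-HOX-A9 DNA (stock) added; 30 min ambient. Buffer 50 mM Tris-HCl pH 7.5, 50 mM NaCl, 1 mM DTT, 0.05% BSA.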
Menin MLL FP FL: displaces fluorescein MLL peptide from human menin; Fluorescence polarization, fluorescein-MLL peptide displacement from menin; FP activity change, % at 61.4 µM; 290,000 tested, under 10 active; active = well fitted curve in the direction sought with a large enough effect in the polarisation, not every such curve was filed as active; inconclusive = small, poorly fitted or top-dose-only effect, or effect the other way, or a change in a side signal; inactive = no such curve, though single readings can be large or run the other way; the % refers to the polarisation
A number is an active result; ! = a repeat was not active. Unless noted, calls come from the whole dose curve; as a rule, active = well fitted curve in the direction sought with a large enough effect; inconclusive = small, poorly fitted or top-dose-only effect, or another doubt; inactive = no such curve, though single readings can be large; an effect the other way counts as inactive or inconclusive.

C=CCNC(=S)Nc1ccc(N(C)C)cc1 was read as GAA glycogen mod 3.14µM, aGlu spleen mod inactive, GAA inhib inactive, MLL CXXC-DNA inh inactive and Menin MLL FP FL inactive.
For Cn1c(-c2ccc(F)cc2)cnc1NCc1ccc(F)cc1 the results were GAA glycogen mod 45µM, aGlu spleen mod inactive, GAA inhib inactive, Menin MLL FP TR inconclusive, MLL CXXC-DNA inh inactive and Menin MLL FP FL inactive.
`CCCCC/C=C\C[C@@H](O)/C=C/C=C\CCC(=O)O` gave aGlu spleen mod inactive, Menin MLL FP TR inactive and Menin MLL FP FL inactive.
Cc1nc2ccc(NC(=O)CSc3nnc(C)s3)cc2[nH]1 was read as GAA glycogen mod inactive, Menin MLL FP TR inactive, MLL CXXC-DNA inh inactive and Menin MLL FP FL inactive.
`Cc1ccc2nc(-c3cc(NC(=O)/C=C/c4ccccc4)ccc3Cl)oc2c1` gave GAA glycogen mod inactive.
Screening O=C(Nc1ccc(F)cc1)c1c(Cl)nc2ccccn12 returned GAA glycogen mod inactive, aGlu spleen mod inactive, GAA inhib inactive, Menin MLL FP TR inactive, MLL CXXC-DNA inh inactive and Menin MLL FP FL inactive.
`Cc1ccc(O)c(Nc2c3ccccc3nc3ccccc23)c1` gave GAA glycogen mod 11.2µM, Menin MLL FP TR 12.6µM, MLL CXXC-DNA inh inactive and Menin MLL FP FL inactive.
Screening CN=c1scc(-c2cccs2)n1/N=C/c1ccc(O)c(O)c1O returned GAA glycogen mod inconclusive, aGlu spleen mod inactive, GAA inhib inconclusive, Menin MLL FP TR inconclusive, MLL CXXC-DNA inh inactive and Menin MLL FP FL inactive.
Screening CCOP(=O)(OCC)c1nc(-c2ccccc2)oc1N1CCCCC1 returned GAA glycogen mod inactive, Menin MLL FP TR 32µM, MLL CXXC-DNA inh inactive and Menin MLL FP FL inactive.
Cc1c(N=Cc2ccncc2)c(=O)n(-c2ccccc2)n1C was read as GAA glycogen mod 12.5µM, aGlu spleen mod inactive, GAA inhib inactive, Menin MLL FP TR inactive, MLL CXXC-DNA inh inactive and Menin MLL FP FL inactive.
NNc1nc(C(F)(F)F)nc2ccccc12 was read as GAA glycogen mod inconclusive, aGlu spleen mod inactive, GAA inhib inactive, Menin MLL FP TR inactive, MLL CXXC-DNA inh inactive and Menin MLL FP FL inactive.
Screening O=c1oc2cc(O)ccc2cc1-c1ccc2c(c1)OCCO2 returned aGlu spleen mod inactive, Menin MLL FP TR inconclusive and Menin MLL FP FL inactive.
For CCOc1ccc2c(c1)-c1c(ssc1=S)C(C)(C)N2 the results were GAA glycogen mod 20µM, aGlu spleen mod inconclusive, GAA inhib inactive, Menin MLL FP TR inconclusive, MLL CXXC-DNA inh inactive and Menin MLL FP FL inactive.
`CC(C)C1Nc2c(O)cc(Cl)c([N+](=O)[O-])c2C2C=CCC21` (stereo not given) gave GAA glycogen mod 14µM, aGlu spleen mod inactive, GAA inhib inactive, Menin MLL FP TR inconclusive, MLL CXXC-DNA inh inactive and Menin MLL FP FL inactive.
Screening Cc1ccc(-n2c(=O)c3ccc(C(=O)NCc4ccco4)cc3n(Cc3ccccc3C#N)c2=O)cc1 returned GAA glycogen mod 32µM!, aGlu spleen mod inactive, GAA inhib inactive, Menin MLL FP TR inactive, MLL CXXC-DNA inh inactive and Menin MLL FP FL inactive.
For O=C1OCC(CO)(CO)N=C1NNc1ccc(Cl)c(Cl)c1 the results were GAA glycogen mod 35µM, aGlu spleen mod inactive, GAA inhib inactive, Menin MLL FP TR inactive, MLL CXXC-DNA inh inactive and Menin MLL FP FL inactive.
`Cc1c(N=Cc2ccccn2)c(=O)n(-c2ccccc2)n1C` gave GAA glycogen mod 12.6µM, aGlu spleen mod inactive, GAA inhib inactive, Menin MLL FP TR inactive, MLL CXXC-DNA inh inactive and Menin MLL FP FL inactive.
For Cn1c(CCNC(=O)c2ccco2)nc2cc(NC(=O)COc3ccc(Cl)cc3)ccc21 the results were GAA glycogen mod inactive.
`NC(=S)N=Nc1ccc(NN=C(N)N)cc1` gave GAA glycogen mod 39.8µM, Menin MLL FP TR inconclusive, MLL CXXC-DNA inh inconclusive and Menin MLL FP FL inactive.
Cc1ccc(NC(=S)Nc2cccc3ccccc23)cc1 was read as Menin MLL FP TR inactive, MLL CXXC-DNA inh inconclusive and Menin MLL FP FL inactive.
Screening CCOC(=O)c1c(/N=C/c2ccc(O)cc2O)sc2c1CCC2 returned GAA glycogen mod 35µM, aGlu spleen mod inactive, GAA inhib inactive, Menin MLL FP TR inactive, MLL CXXC-DNA inh inactive and Menin MLL FP FL inactive.
`Cn1nc(C(=O)N2CCN(c3ccc([N+](=O)[O-])cc3)CC2)c2c1-c1ccccc1S(=O)(=O)C2` gave GAA glycogen mod inactive, Menin MLL FP TR 25µM, MLL CXXC-DNA inh inactive and Menin MLL FP FL inactive.
For Nc1nc(N2CCN(Cc3ccccc3)CC2)n[nH]1 the results were GAA glycogen mod 5.6µM, aGlu spleen mod inactive, GAA inhib inactive, Menin MLL FP TR inactive, MLL CXXC-DNA inh inactive and Menin MLL FP FL inactive.
O=C(Nc1ccc(F)cc1)N1CCOCC1 was read as GAA glycogen mod inactive, aGlu spleen mod inactive, GAA inhib inactive, Menin MLL FP TR inactive, MLL CXXC-DNA inh inactive and Menin MLL FP FL inactive.
For COc1ccc(C2C(CC(=O)O)=C(O)C(=O)N2c2ccccc2)cc1 (stereo not given) the results were GAA glycogen mod 14µM, aGlu spleen mod inactive, GAA inhib inactive, Menin MLL FP TR inactive, MLL CXXC-DNA inh inconclusive and Menin MLL FP FL inactive.
O=C(COc1cccc2cccnc12)N/N=C/c1ccccc1O was read as GAA glycogen mod inactive, aGlu spleen mod inactive, MLL CXXC-DNA inh inactive and Menin MLL FP FL inactive.
Oc1ccccc1/C=N/Nc1cccc2cccnc12 was read as GAA glycogen mod 7.9µM, aGlu spleen mod inactive, GAA inhib inactive, Menin MLL FP TR inconclusive, MLL CXXC-DNA inh inactive and Menin MLL FP FL inconclusive.
O=C(NCCSc1c[nH]c2ccccc12)c1ccccc1Cl was read as GAA glycogen mod inactive.
Fc1ccc(Nc2c(-c3c[nH]c4ccccc34)nc3ccccn23)cc1 was read as GAA glycogen mod 14µM.
For Cn1c(-c2ccc(F)cc2)cnc1NCc1ccccc1F the results were GAA glycogen mod inactive, Menin MLL FP TR inactive, MLL CXXC-DNA inh inactive and Menin MLL FP FL inactive.
For Cc1cccc(N2CCN(c3nc4nonc4nc3N3CCSCC3)CC2)n1 the results were GAA glycogen mod 10µM, aGlu spleen mod inactive, GAA inhib inactive, Menin MLL FP TR inactive, MLL CXXC-DNA inh inactive and Menin MLL FP FL inactive.
Cc1cc(=O)oc2c(CN(C)Cc3ccccc3)c(O)ccc12 was read as GAA glycogen mod inactive, aGlu spleen mod inconclusive, GAA inhib inconclusive, Menin MLL FP TR inactive, MLL CXXC-DNA inh inactive and Menin MLL FP FL inactive.
